Reference: PubChem BioAssay (NCI)
The panel holds about 79,000 compounds, 15% with a hit somewhere; the sample as a whole holds those more often. Values without a mark were called inactive. Calls of active or inactive are those of the source. Rule as the data show it: active = growth inhibition above about 70%; inactive = the rest.

Columns and labels:
[1] = NCI Yeast Anticancer Drug Screen. Data for the rad50 strain (AID 155);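 also: 0% = growth of vehicle-only cultures of the same strain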; conditions: S. cerevisiae rad50 strain growth inhibition, active compounds read high
Outline: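 Growth of the mutant yeast was measured after compound exposure and referenced to vehicle-treated cultures.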

[2] = NCI Yeast Anticancer Drug Screen. Data for the mec2-1 strain (AID 157); conditions: S. cerevisiae mec2-1 strain, active compounds read high
Outline: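 Yeast mec2-1 mutant treated with compound. Readout: growth inhibition vs vehicle controls.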

[3] = NCI Yeast Anticancer Drug Screen. Data for the sgs1 mgt1 strain (AID 161);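 also: 0% = growth of cultures given vehicle only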; conditions: S. cerevisiae sgs1 mgt1 strain, active compounds read high
Outline: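 Read-out: growth inhibition vs vehicle controls. Cells: mutant yeast strain deficient in DNA damage repair.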

[4] = NCI Yeast Anticancer Drug Screen. Data for the cln2 rad14 strain (AID 165);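 also: 0% = growth equal to vehicle treated cultures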; conditions: S. cerevisiae cln2 rad14 strain, active compounds read high
Outline: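 cln2 rad14 yeast strain; compound exposure; growth inhibition read vs vehicle controls.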

[5] = NCI Yeast Anticancer Drug Screen. Data for the bub3 strain (AID 167); conditions: S. cerevisiae bub3 mutant strain, active compounds read high
Outline: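 Whole-cell yeast assay. The mutant strain was incubated with compounds, and growth inhibition was determined by comparison with vehicle-treated cells.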

[6] = NCI Yeast Anticancer Drug Screen. Data for the mlh1 rad18 strain (AID 175); conditions: S. cerevisiae mlh1 rad18 strain growth inhibition, active compounds read high
Outline: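 Yeast w/ defined DNA-repair lesions; compound exposure; growth vs vehicle controls → % inhibition.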

[7] = at 5.0 µM (retest, dose inferred, filed as 0.5)
[8] = at 50.0 µM (retest, dose inferred, filed as 5.0)

Compound	growth inhibition [1, 7]	growth inhibition [1, 8]	growth inhibition ([1]; at 50.0 µM)	growth inhibition [2, 7]	growth inhibition [2, 8]	growth inhibition ([2]; at 50.0 µM)	growth inhibition [3, 7]	growth inhibition [3, 8]	growth inhibition ([3]; at 50.0 µM)	growth inhibition [4, 7]	growth inhibition [4, 8]	growth inhibition ([4]; at 50.0 µM)	growth inhibition [5, 7]	growth inhibition [5, 8]	growth inhibition ([5]; at 50.0 µM)	growth inhibition [6, 7]	growth inhibition [6, 8]	growth inhibition ([6]; at 50.0 µM)
c1cc2c3c(c1)[I+]c1cccc(c1-3)[I+]2	51%	67%	69.8%	34%	58%	27.1%	53%	80% (active)	65.9%	24%	40%	45%	39%	31%	36.3%	64%	88% (active)	55.9%
CC(=O)Nc1ccc(/C=C2/NC(=S)N(/C=C3\C(=O)Oc4ccccc4C3=O)C2=O)cc1	-10%	50%	70.7% (active)	-19%	60%	76.5% (active)	-6%	29%	78.7% (active)	-15%	64%	86% (active)	-12%	36%	67.2%	-9%	44%	76.2% (active)
CCN(CC)CCCC(C)Nc1cc(O)c2c(c1O)C(=O)c1ccccc1C2=O (configuration not stated)	96% (active)	98% (active)	98.8% (active)	95% (active)	99% (active)	98.5% (active)	98% (active)	99% (active)	98.8% (active)	53%	98% (active)	97.2% (active)	95% (active)	98% (active)	97.8% (active)	94% (active)	98% (active)	98.8% (active)
CC1=CC(=O)[C@@H](O)[C@]2(C)[C@H]3[C@@]4(O)OC[C@]35[C@H]([C@@H](C)[C@H]4O)[C@@H](OC(=O)C(C)(C)CO)C(=O)O[C@@H]5C[C@@H]12	10%	44%	90.7% (active)	15%	45%	90.8% (active)	6%	40%	88.3% (active)	17%	51%	90.5% (active)	6%	39%	92.2% (active)	6%	51%	-7.05%
CCC(N)(CO)CO	7%	67%	3.65%	5%	8%	8.3%	2%	11%	9.7%	5%	12%	71.5% (active)	3%	14%	44.1%	2%	8%	-30.2%
Oc1ccc2c(ccc3ccccc32)c1	1%	98% (active)	97.5% (active)	-4%	100% (active)	97.3% (active)	0%	91% (active)	99.4% (active)	-3%	99% (active)	99% (active)	4%	88% (active)	99% (active)	-1%	99% (active)	99.2% (active)
C#CCNC1=CC(=O)CCC1	-14%	16%	-12.1%	0%	-1%	9.55%	-3%	-10%	-4.55%	17%	6%	58.5%	14%	-13%	35.5%	-4%	1%	17.6%
CCNCC(O)COc1ccc2c(c1)[n+]([O-])nc(N)[n+]2[O-] (configuration not stated)	39%	75% (active)	61.1%	31%	88% (active)	70% (active)	42%	60%	62.8%	42%	41%	40.9%	47%	84% (active)	63%	50%	91% (active)	58.8%
CCCCCCc1ccc(O)c(Cl)c1	0%	28%	98.8% (active)	0%	15%	94% (active)	-1%	15%	77.3% (active)	-4%	-3%	44.1%	-5%	-8%	57.4%	0%	19%	89.6% (active)
